Screening data: PubChem, several laboratories
MRP1 act – activators of MRP-1 | H69AR cells + doxorubicin, viability rescue, CellTiter-Glo | viability increase, % at 10 µM | hit rate 0.61% among 140,000;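 active means viability gain under doxorubicin at or above a set limit, the compound median plus 3 SD, cut at about 4.7% in these data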;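 further: MRP-1 overexpressing cells given doxorubicin 25 µM after compound pretreatment; 18-22 h compound pretreatment then 72 h with doxorubicin before readout; 0% = doxorubicin-only wells and 100% = vehicle-treated cells without doxorubicin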
Phagocytosis inh – inhibitors of macrophage phagocytosis; J774A.1 macrophage IgG-bead phagocytosis, imaging; inhibition, % at 5 µM; hit rate 0.07% among 110,000; AID 1029;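 active means inhibition above the mean of the plate negative controls plus 5 SD, cut at about 13% in these data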;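 further: phagocytic index as fraction of beads internalized from green versus red external bead signal; plate controls were DMSO negative control for no effect and cytochalasin-D positive control for full effect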
MRP reversal – compounds reversing MRP-mediated drug resistance; H69AR cells + 2 uM doxorubicin, CellTiter-Glo, 72 h; hit rate 0.04% among 85,000; differential viability (reversal), % at 10 µM;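 active means viability drop by adding the cancer drug above about 55%, with treated viability meeting a 40% cutoff, limit read from the data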;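 further: viability without doxorubicin minus viability with 2 µM doxorubicin for each compound; larger differential means the compound sensitizes cells more to doxorubicin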
* marks the source's active call; other numbers are inactive results; nt = no result given; [ ] = remark or other dose. Compounds with a hit are over-represented: about 0.72% of the library has one in this group of screens.

SMILES	MRP1 act	Phagocytosis inh	MRP reversal
COc1ccc(NC(=O)COC(=O)c2ncc(Cl)c(Cl)c2Cl)c(OC)c1	-2.4	nt	nt
Cc1ccc2nc(SC(C(=O)c3ccccc3)c3ccccc3)nc(C)c2c1 (configuration not stated)	1.4	-8.1	nt
CCC1CCc2c(sc(NC(=O)C3c4ccccc4Oc4ccccc43)c2C(N)=O)C1 (configuration not stated)	-1.4	-5.6	nt
COc1ccc(CN=C2NC(=O)CC(C(=O)Nc3ccc(F)cc3)S2)cc1 (configuration not stated)	6.7*	-7.3	nt
Cc1nnc(C)n1/N=C/c1ccccn1	-2.1	-0.8	-9.4
c1ccc(N2CCN(c3nc(-c4ccccn4)nc4ccccc34)CC2)cc1	-5.7	1.8	nt
O=C(CCC1CCCC1)Nc1ccc([N+](=O)[O-])cn1	-0.2	-3.8	nt
CC(C)N(N=Nc1ccc([N+](=O)[O-])cc1)C(C)C	4.7*	-11.9	nt
Cc1ccc(C(=O)N/C(=C\c2cccs2)C(=O)NCCCn2ccnc2)cc1C	-3.1	-1.4	nt
COc1cc2oc3ccccc3c2cc1N(CC(=O)N1CCCCC1)S(=O)(=O)c1ccc(C)cc1	0.0	-0.6	nt
Cn1c(=O)c2c(nc(N3CCCCCC3)n2Cc2cccc3ccccc23)n(C)c1=O	-5.8	-0.5	63.6*
COc1ccc(Nc2nnc(SCC(=O)/C=C3/N(C)c4ccccc4C3(C)C)s2)cc1	-3.7	-6.4	nt
c1ccc(OCc2nnnn2-c2ccccc2)cc1	-0.4	27.0	nt
Cc1cccc(NC(=S)N(C)C2(c3ccccc3Cl)CCCCC2=O)c1 (configuration not stated)	0.3	33.0*[artifact]	nt
O=C(/C(=C/O)N=Nc1ccccc1)c1ccncc1	6.3*	-1.0	0.4
CNc1oc(-c2ccc(C)cc2)nc1P(=O)(c1ccccc1)c1ccccc1	7.4*	nt	nt
CCn1nc(C)c(NC(=O)/C=C/c2ccc(OC)c(COc3ccc(Cl)cc3Br)c2)c1C	7.2*	nt	12.1
O=C(NCc1nnc2c3ccccc3c(-c3ccccc3)nn12)c1ccccc1Cl	0.0	-7.5	nt
O=C(CCn1c(=O)c2ccccc2n(CC(=O)NC2CCCC2)c1=O)NCc1ccco1	-2.7	-1.0	11.7
CCCCC(=O)Nc1ccc(C(=O)N2CCC(C(=O)OCC)CC2)cc1	-0.9	-0.5	0.5
Cc1cccc(N2CCN(C(=O)Cc3ccc(Br)cc3)CC2)c1C	7.9*	1.6	3.3
COc1ccccc1-c1nnc(N(C)C(=O)C2CCCO2)s1 (configuration not stated)	-0.6	-0.8	15.4
O=S(=O)(Nc1ccc2nc(-c3ccc(Br)o3)[nH]c2c1)c1ccccc1	-0.5	nt	19.6
Cc1c(C(=O)OC(C)C)sc(N)c1C(=O)OC(C)C	5.4*	-7.3	nt
CC(=O)Nc1sc2c(c1CN1CCN(C)CC1)CCCC2	-0.8	nt	5.6
SMILES	MRP1 act	Phagocytosis inh	MRP reversal
Oc1c(C=C2N=c3ccccc3=N2)sc(=S)n1C1CCCC1	-4.2	-8.3	nt
CCOc1cc(/C=N/NC(N)=O)ccc1OC(=O)c1ccc(C)cc1	1.1	nt	nt
O=C(Nc1nc(-c2ccc(Oc3ccccc3)cc2)cs1)C1=COCCO1	7.1*	-7.5	nt
Cc1cc(C)n(CC(=O)N/N=C/c2cccs2)n1	-0.4	-1.2	nt
COc1ccc(/C(C)=N/OCC(=O)N2CC3(C)CC2CC(C)(C)C3)cc1 (configuration not stated)	-3.6	nt	nt
CC(C)(C)NS(=O)(=O)c1ccc(CCC(=O)N2CCOCC2)cc1	-4.2	22.3*[artifact]	-7.8
CCOC(=O)c1cc2cc(OC)ccc2nc1C	-0.1	nt	6.3
Cc1nc(=O)c(-c2ccccc2)c(C)n1-c1ccc(S(N)(=O)=O)cc1	6.8*	-3.1	8.9
CCc1nnc(NC(=O)CCC(=O)N2CCN(Cc3ccccc3)CC2)s1	-0.7	-0.5	9.0
Oc1c(C=C2N=c3ccccc3=N2)sc(=S)n1-c1ccc(F)cc1	9.2*	-10.5	nt
COc1cc(S(=O)(=O)Nc2cccc(C)c2)ccc1NC(=O)c1cccnc1	3.5	nt	nt
CCC(=O)NC(Nc1nc(C)cs1)(C(=O)OC)C(F)(F)F (configuration not stated)	-1.3	4.4	nt
O=C(NNS(=O)(=O)c1ccc(F)c(Cl)c1)c1cccc(S(=O)(=O)N2CCOCC2)c1	-0.2	-10.7	nt
Cc1nn(-c2ccccc2)c(C)c1C(=O)OCC(=O)N1c2ccccc2NC(=O)C1(C)C	-4.7	-0.4	3.3
O=C(NCCc1csc(-c2ccc(C(F)(F)F)cc2)n1)c1cccs1	-3.7	0.2	12.7
Cc1nn(Cc2ccccc2Cl)c2sc(C(=O)NC(C)(C)C)cc12	0.3	-0.8	-3.0
N#CCSc1nc2cc(C(=O)N3CCC(C(N)=O)CC3)ccc2c2nc3ccccc3n12	6.1*	-0.5	-21.5
CCc1nnc(NC(=O)c2ccc(-c3ccc(Cl)cc3)o2)s1	7.2*	-1.0	8.1
Cc1ccccc1C(OCCN(C(C)C)C(C)C)c1ccccc1 (configuration not stated)	-3.6	-7.6	nt
Cc1n[nH]c(=S)n(/N=C/c2ccccn2)c1=O	6.0*	-0.8	7.6
COc1ccc2c(C)cc(SCC(=O)NCCN3C(=O)CSC3=O)nc2c1	-2.9	-8.2	nt
NC(=O)CCC(NS(=O)(=O)c1ccc(Cl)cc1)C(=O)NCc1ccccc1 (configuration not stated)	1.0	-6.9	nt
N#Cc1c(C(F)(F)F)cc(-c2cccc(Cl)c2)[nH]c1=O	-1.5	-0.2	nt
CCOc1ccccc1N1CCN(c2nc3ccccc3nc2C(C#N)C(=O)OC(C)C)CC1 (configuration not stated)	nt	nt	2.3
CCCCOC(=O)c1ccc(NC(=O)/C=C/c2cccs2)cc1	4.8*	-2.1	nt
SMILES	MRP1 act	Phagocytosis inh	MRP reversal
CCC1=NN(C(=O)c2ccc(C)cc2)C(O)(c2ccc(Br)cc2)C1 (configuration not stated)	4.9*	nt	nt
Cc1nn(-c2ccccc2)c(Cl)c1C(=O)N(C)c1nc(-c2ccc(F)cc2)cs1	-2.2	-4.5	nt
CCOc1cc(/C=N/NC(=O)CNc2ccc(C)cc2)ccc1OC(=O)c1ccccc1	0.0	174.5*	-20.4
CCCN(CCC)C(=O)CCSCCC(=O)N(CCC)CCC	-2.3	-1.3	nt
COc1cccc(N=C2SC(C(=O)Nc3ccc(F)cc3)CC(=O)N2C)c1 (configuration not stated)	-3.0	-0.2	-20.2
Cc1ccc(NC(=O)c2ccccc2-c2ccc(C(F)(F)F)cc2)cc1S(=O)(=O)N1CCOCC1	-2.0	-0.8	nt
Cc1cccc(C(=O)NNC(=O)c2ccc(-c3ccccc3)cc2)c1	-1.4	nt	nt
CN(Cc1ccccc1)c1oc(COc2ccccc2F)nc1C#N	7.4*	0.7	3.1
COC(=O)[C@@]1(Cc2ccc(OC)cc2)[C@H]2c3cc(C(=O)N4CCCC4)n(Cc4ccc(C)o4)c3C[C@H]2CN1C(=O)c1ccccc1	-4.5	nt	nt
C/C(=N\NC(=O)c1ccc(Cn2cc([N+](=O)[O-])cn2)o1)c1cccc(NC(=O)c2cccnc2)c1	20.1*	-1.7	nt
COc1cc(/C=N/NC(=O)C23CC4CC(CC(C4)C2)C3)cc(Br)c1O	13.7*	nt	nt
O=C(NCc1ccc(F)cc1)c1noc2c1CCCCC2	-0.6	-1.4	3.4
COC(=O)C1=C(C)Nc2sc(C(N)=O)c(N)c2C1c1ccncc1 (configuration not stated)	-1.1	0.0	nt
Cc1ccc(S(=O)(=O)Nc2cc3c(C(=O)Nc4ccccc4)c(C)oc3c3ccccc23)cc1	-1.6	-2.9	nt
CN(N=Nc1ccc([N+](=O)[O-])cc1)c1ccccc1	2.5	-1.7	nt
